The record followed here is PubChem BioAssay AID651812 (National Center for Advancing Translational Sciences (NCATS), 2012).

Structures are written as SMILES. Hit rate of the full screen: of about 2,100 compounds, about 650 (31%) were called active. Not shown: some 16% with an inconclusive outcome. Calls follow the shape of the dose curve; as a rule, active = well fitted inhibition curve with a large enough effect; inconclusive = small, poorly fitted or top-dose-only effect; inactive = flat fitted curve, though single readings scatter. The list shows a part of the results. A call without a number means that no potency is given here.
Potency is read from the fitted curve at half-maximal effect.

The nature of the assay: qHTS for inhibitors of Vif-A3G interactions: Cherry picks. Also: nearly all actives have a fitted effect of over 80% in size. As to conditions: HeLa A3G-eYFP + Vif (tagged APOBEC3G with the HIV-1 protein that degrades it), 24 h; Potency: eYFP fluorescence increase; series mostly up to 36.9 µM. A digest of the protocol: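 HeLa cells stably expressing A3G-eYFP and Vif, cultured overnight then exposed to compounds at several concentrations for 24 hours at 37 C, 5% CO2; cellular yellow fluorescence (488 nm ex, 500-530 nm em) imaged on Acumen, MG132 positive control.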
As to `CCc1cccc2c(C(O)c3c[nH]c4ccccc34)c[nH]c12` (configuration not stated), the Potency was 20.6 µM (active).
The value for `COc1cc(-c2nc3ccc(C)cn3c2NCc2ccccc2)ccc1SC1CCCCC1` was “inactive”.
The same measure for `Cc1ccc2ccc3c(c2n1)NS(=O)(=O)c1ccc(C(F)(F)F)cc1-3`: “inactive”; for `N#C/C(=C\c1ccccc1[N+](=O)[O-])C(=O)NCc1ccccc1`: “inactive”; for `COc1ccc(/C=N/NC(=O)c2cccnc2)cc1COc1ccc(NC(C)=O)cc1`: “inactive”.
For `Cc1ccc2nc(/C(C#N)=C/c3ccc(-c4ccc(C(=O)OC(C)C)cc4)o3)[nH]c2c1`, the Potency was 6.51 µM (active).
`COc1cccc(C2=CC(c3cccs3)n3nnnc3N2)c1` (configuration not stated): the Potency result is “inactive”.
The value for `CCCCn1c(N)c(N(CC(C)C)C(=O)Cc2ccc(S(=O)(=O)N3CCOCC3)s2)c(=O)[nH]c1=O` was 18.4 µM (active); that for `Cc1ccc(C)c(N2CCN(C(=O)c3cccn4c(=O)c5sccc5nc34)CC2)c1` was “inactive”; that for `O=C1OC(Nc2nc(-c3ccc(F)cc3)cs2)c2ccccc21` (configuration not stated) was “inactive”.
The same measure for `COc1ccc(NC(=O)/C(C#N)=C\C=C\c2ccco2)cc1`: “inactive”; for `COc1cccc(N2CC(O)=C(c3nc4ccccc4c(=O)[nH]3)C2=N)c1`: “inactive”.
On to `COc1ccccc1/C=N/NC(=O)c1cc2c(OC)c(OC)ccc2[nH]1`, for which the Potency result is “inactive”.
The same measure for `COc1ccc(C2=NOC(C(=O)NCc3ccc(F)cc3)C2)cc1OC` (configuration not stated): “inactive”.
The value for `CN(C)c1ccc(/C=C(\C#N)C(=O)Nc2nc3c(s2)CCN(Cc2ccccc2)C3)cc1` was 1.12 µM (active).
Turning to `O=C1CSC(=S)N1Cc1cccnc1`, the Potency was 16.4 µM (active).
As for `Cc1ccc(NC(=O)c2ccc(NCc3ccco3)c([N+](=O)[O-])c2)cc1Cl`, the Potency was 18.4 µM (active).
The value for `CC1(C(=O)NCc2ccco2)Cc2c(-c3cccc(C(N)=O)c3)ccnc2O1` (configuration not stated) was “inactive”; that for `COc1cc(C2C(C#N)=C(N)Oc3cc(O)ccc32)cc(OC)c1OC` (configuration not stated) was “inactive”.
On to `O=C1NC(c2cccc(Cl)c2)Nc2ccccc21` (configuration not stated), for which the Potency result is “inactive”.
With `CCOC(=O)CN1C(=O)S/C(=C/c2ccc(N3CCCCC3)o2)C1=O`, the Potency was 5.8 µM (active).
The same measure for `C/C(CCC(C)C)=N\NC(=S)NCc1ccccc1`: “inactive”.
For the compound `Cc1cc2cc(C#N)c(SCC(=O)Nc3nonc3C)nc2cc1C`, the Potency was 14.6 µM (active).
The same measure for `CCCCOc1nc2ccccc2nc1NS(=O)(=O)c1ccc(F)cc1`: “inactive”.
With `Oc1ccc(-c2nc(-c3ccc(O)c(O)c3)cs2)cc1`, the Potency result is “inactive”.
Regarding `CCn1c(/C=C/c2ccc([N+](=O)[O-])o2)nc2ccccc2c1=O`, the Potency is 11.6 µM (active).
The same measure for `COC(=O)CCS(=O)(=O)c1nc(-c2ccccc2)cc(C(F)(F)F)n1`: “inactive”; for `N#Cc1cccc(NC(=O)CSc2ccc3c4c(cccc24)C(=O)c2ccccc2-3)c1`: 6.51 µM (active); for `COc1cc(/C=C(/C(=O)c2cccs2)c2nc3ccccc3[nH]2)ccc1O`: “inactive”.
The value for `CCN(CC)c1ccc2cc(-c3nc(-c4cccs4)no3)c(=O)oc2c1` was 2.91 µM (active); that for `CC(C)c1ccc(NC(=O)Nc2cnccn2)cc1` was “inactive”; that for `C/C(=N\NC(N)=S)C12CC3CC(CC(C3)C1)C2` was “inactive”.
Consider `O=C(N/N=C\C=C\c1ccc([N+](=O)[O-])o1)c1cccs1`, for which the Potency was 15.8 µM (active).
The value for `O=C1NC(=Nc2ccccc2Cl)S/C1=C\c1cc([N+](=O)[O-])ccc1O` was “inactive”; that for `Cc1c(Cl)cccc1NC(=O)c1oc2ccc(S(=O)(=O)N3CCC4(CC3)OCCO4)cc2c1C` was “inactive”; that for `COc1ccc(S(=O)(=O)NCc2ccccn2)cc1NC(=O)c1ccccc1` was “inactive”.
The value for `CCC(=O)OCc1cnc(C)c2oc(=O)c(C(=O)Nc3ccccc3C(F)(F)F)cc12` was “inactive”; that for `O=C(CCCCn1c(=O)c2ccccc2n(Cc2ccc(F)cc2)c1=O)NCc1ccco1` was “inactive”.
The same measure for `CCN(CC)c1ccc(NC(=O)c2cccc(F)c2)c(C)c1`: “inactive”.
With `Cc1cccc(N2CCN(Cc3cn(C)nc3-c3ccccc3F)CC2)n1`, the Potency entry is “inactive”.
The value for `COc1cc2c(cc1OC)C1=CC(=O)C(=O)N1C(C)(C)C2` was 17.7 µM (active); that for `CC1=CN2C(=N)/C(=C/c3ccc([N+](=O)[O-])o3)C(=O)N=C2S1` was 9.94 µM (active).
The same measure for `O=C(COC(=O)c1ccc(NS(=O)(=O)c2cccs2)cc1O)NCc1ccccc1`: “inactive”.
The same measure for `CCOc1c(Cl)cc(/C=N/NC(N)=S)cc1OC`: “inactive”; for `O=C1c2cccc3c([N+](=O)[O-])ccc(c23)C(=O)N1c1ccccn1`: 5.8 µM (active); for `COc1cc(/C=C(\C#N)c2nc3ccccc3[nH]2)ccc1OCc1ccccc1F`: 18.4 µM (active).
For the compound `COc1ccc(C(=O)/C=C/Nc2ccc([N+](=O)[O-])cc2C)c(OC)c1`, the Potency is 11.6 µM (active).
The same measure for `Cc1nonc1NC(=O)CSc1nc2c(C)cccc2cc1C#N`: 18.4 µM (active); for `CCN(CC)c1ccc(NC(=O)c2ccc(=O)[nH]c2)cc1S(=O)(=O)Nc1ccccc1OC`: “inactive”; for `NC(=S)N/N=C\c1ccc(-c2cccc(Cl)c2Cl)o1`: “inactive”.
The same measure for `CCOc1ccccc1C1CC(=O)NC2=C1C(=O)CCC2` (configuration not stated): “inactive”; for `CC(=O)Nc1cccc(-c2cc(NC=O)c3ncc(-c4ccc(F)c(Cl)c4)n3c2)c1`: “inactive”; for `CCCCN(CCCC)S(=O)(=O)c1ccc(C(=O)Nc2sc3c(c2C(N)=O)CCN(CC)C3)cc1`: 29.1 µM (active).
The value for `CCCOc1ccccc1C1CC(=O)NC2=C1C(=O)CCC2` (configuration not stated) was “inactive”; that for `CCc1nnc(NC(=O)CSc2nnc(-c3ccccc3O)n2-c2ccc(C)cc2C)s1` was “inactive”.
Regarding `Cc1c(N/N=C(\C#N)C(=O)c2ccc(Cl)cc2)c(=O)n(-c2ccccc2)n1C`, the Potency is 20.6 µM (active).
The same measure for `O=C(/C=C/c1cccs1)NCc1ccc2c(c1)OCO2`: “inactive”; for `Cn1nnnc1SCc1nc2scc(-c3ccc(Cl)cc3)c2c(=O)[nH]1`: “inactive”; for `N=C1C(c2nc3ccccc3[nH]2)=C(O)CN1c1ccccc1`: “inactive”.
`C=CCNC(=S)N/N=C(\C)c1ccc(OC)cc1`: the Potency entry is “inactive”.
Regarding `C(=C\c1ccco1)/C1=NN(c2ccccc2)C(c2ccco2)C1` (configuration not stated), the Potency was 23.1 µM (active).
For the compound `CN1CCc2c(sc(NC(=O)CSc3ccc(F)cc3)c2-c2nc3ccccc3s2)C1`, the Potency was 1.64 µM (active).
The value for `COc1ccc(C(=O)c2sc3nc(C)cc(-c4cccs4)c3c2N)cc1` was 18.4 µM (active); that for `CCOC(=O)c1ccc(NC(=O)CSc2nc(-c3ccc(F)cc3)cc(C(F)(F)F)c2C#N)cc1` was 20.6 µM (active); that for `Cc1ccc2c(c1)Oc1ccc(NC(=O)CCl)cc1C(=O)N2` was “inactive”.
The value for `O=[N+]([O-])c1ccccc1SNc1ccccc1` was “inactive”.
The same measure for `CCN(CCCN(C)C)c1ccc(/C=C/c2ccnc3ccccc23)cc1`: 18.4 µM (active).
